Many of the other results were omitted from the sample, so hits are more common in it than they were.
TDP-43 rescue – TDP-43 toxicity inhibition in yeast; AID 1347073; Potency, µM (series often up to 46.1 µM), most hits filed as activators; yeast TDP-43 toxicity rescue, BacTiter-Glo growth, 24 h; actives 0.45% (n = 45,000); active = well fitted activation curve with a large enough effect; also: nearly all actives have a fitted effect of over 55% in size
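TDP-43-expressing yeast, pregrown in raffinose, seeded at OD600 0.02 in galactose medium with compound for 24 hr at 30 deg C. Growth read by BacTiter-Glo luminescence, so rescue of toxicity appears as activation.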
Large screens that a line does not name were inactive.

Cc1nn2c(-c3cccc(NC(=O)c4ccc(Cl)cc4)c3)nnc2c2ccccc12	none
N/C(Cc1ccc([N+](=O)[O-])cc1)=N\OC(=O)c1ccc2ccccc2c1	TDP-43 rescue 8.9µM
COc1ccc(Cc2nc3c4cnn(-c5ccccc5F)c4ncn3n2)cc1	none
CC1CN(c2oc(-c3ccco3)nc2C#N)CC(C)O1 (configuration not stated)	none
Cc1nc2ccc(NC(=O)c3ccc(=O)[nH]c3)cc2s1	none
N#Cc1nc(-c2ccc(OCc3ccccc3)cc2)oc1NCc1ccco1	none
CC(=O)c1cccc(NC(=O)CCCN2C(=O)COc3ccc(C)cc32)c1	none
COc1cc(/C=N/NC(=O)CN2CCOCC2)ccc1OCc1ccccc1	none
O=C(c1cccs1)c1cn(CCOc2ccc(F)cc2)c2ccccc12	none
COc1cc(C(=O)NCc2ccc(-c3nc4ccccc4s3)cc2)cc(OC)c1OC	none
COc1ccc(NC(=O)Cn2nnc(-c3nc(-c4ccncc4)no3)c2N)cc1OC	none
Cc1nn(-c2ccccc2)c(Cl)c1/C=N/NC(=O)CCNc1n[nH]c(=O)[nH]c1=O	none
Fc1ccccc1-n1ncc2c1ncn1nc(Cc3ccccc3)nc21	TDP-43 rescue 11.2µM
CN1CCN(c2ncnc3c2ncn3[C@H]2CN(C)C[C@@H](CO)O2)CC1	none
O=C(/C(=C\c1ccccc1)c1nc2ccccc2[nH]1)c1ccc(Cl)cc1	none
CCN1CCN(C(=O)c2cc(S(=O)(=O)N3CCCCC3)ccc2Cl)CC1	none
O=C(CCCn1cc([N+](=O)[O-])cn1)Nc1ccc2c(c1)OCO2	none
CCOc1ccc(-c2cc(C(=O)Nc3cc(OC)c(OC)c(OC)c3)[nH]n2)c(C)c1	none
O/N=C(/c1ccc(Cl)cc1)C1CC1c1ccccc1 (configuration not stated)	TDP-43 rescue 11.2µM
Cc1ccc(NC(=O)N2CCc3cc(S(=O)(=O)N4CCC(C)CC4)ccc32)cc1F	none
COc1ccc(CCNC(=O)Nc2nc(C(N)COCc3ccccc3)cs2)cc1OC (configuration not stated)	none
OC(CNc1ncnc2sccc12)c1ccccc1 (configuration not stated)	none
Cc1ccc(-c2csc3nc[nH]c(=S)c23)cc1	TDP-43 rescue 14.1µM
Fc1cccc(-n2ncc3c2ncn2nc(COc4ccc(Cl)cc4)nc32)c1	none
COc1ccc(CNC(=O)c2cc3sccc3n2C)cc1	TDP-43 rescue 13µM
COc1ccc(CNC(=O)CSc2cc(=O)n(C)c3ccccc23)cc1	none
O=C(Cn1cnnn1)NCCc1ccc(Cl)cc1Cl	none
Cc1ccc(NCc2cccn2-c2nnc(N3CCC(C(=O)NCc4ccc(F)cc4)CC3)s2)cc1	none
O=C(c1c[nH]c(C(=O)N2CCN(c3ccccc3F)CC2)c1)c1cccc(Cl)c1Cl	TDP-43 rescue 20µM
CC(C)CC(NC(=O)C1CCC(=O)N1C(=O)OCc1ccccc1)C(=O)NC(Cc1ccccc1)C(N)=O (configuration not stated)	none
CCc1ccc2nc(NC(=O)CCCc3cccs3)sc2c1	none
CC1CCN(CC(C)OC(=O)c2ccco2)CC1 (configuration not stated)	none
Cc1cc[n+](CC(=O)Nc2nc3ccccc3s2)cc1	none
CCOC(=O)C1CCN(C(=O)CC2(CC(=O)O)CCCC2)CC1	none
NC(=S)N/N=C/c1ccc(-c2ccc(SC(F)F)cc2)o1	none
COc1cc(/C=N/NC(=O)CC23CC4CC(CC(C4)C2)C3)cc(Br)c1OCC(=O)N(C)C	none
O=C(Nc1ccc(Cl)cn1)c1ccc(COc2ccccc2Br)o1	TDP-43 rescue 11.2µM
COc1ccc(-c2nn3c(-c4ccccc4C)nnc3c3ccccc23)cc1	none
CC(C)c1ccc(/C=C/C(=O)NCCC2=CCCCC2)cc1	none
CCc1cccc(CC)c1N(COC)C(=O)Cn1c(CC)nc2ccccc21	none
O=C(CCl)N=c1sccn1Cc1ccc(Cl)cc1Cl	TDP-43 rescue 20µM
COc1ccc(-c2csc3ncnc(N4CCN(c5ccccc5OC)CC4)c23)cc1	TDP-43 rescue 14µM
COC(=O)c1c(NC(=O)CSc2ncnc3ccccc23)sc(C)c1C	none
CCc1nnc(NC(=O)c2ccc(COc3ccccc3Cl)o2)s1	none
COc1cc2c(cc1NC(=O)COc1cc(C)ccc1C)oc1ccccc12	none
COc1cc(OC)c(NC(=O)C2=C(C)C(=O)OC23CCCCC3)cc1Cl	none
COc1ccc(/C=N/NC(=O)Cn2cnc3c2c(=O)n(C)c(=O)n3C)cc1	none
CC(=O)Nc1ccc(Nc2nc3ccc(Cl)cc3n3cnnc23)cc1	none
CCCOc1ccc(N2CC(C(=O)Nc3cccc(Cl)c3Cl)CC2=O)cc1 (configuration not stated)	none
NC(=O)c1cc(C(=O)c2cccc(Cl)c2Cl)c[nH]1	none
Cc1cc(OCC(=O)Nc2cc(-c3nc4ccccc4[nH]3)ccc2C)ccc1Cl	none
CCCCNC(=O)COC(=O)c1ccc(NC(C)=O)cc1	none
CN1CCCC(C)(C(=O)Nc2cccc(Oc3ccccc3)c2)C1 (configuration not stated)	none
COc1ccc(C)cc1Nc1nc(-c2c[nH]c3ccccc23)cs1	none
COc1ccc(-n2ncc3c2ncn2nc(-c4ccc(Cl)cc4Cl)nc32)cc1	none
O/N=C/c1ccc(OCc2ccccc2)c(Cl)c1	TDP-43 rescue 10µM
N/C(=N\OC(=O)Cc1ccccc1)c1ccc([N+](=O)[O-])cc1	TDP-43 rescue 11.2µM
COc1ccc(CNC(=O)CCSCc2ccccc2Cl)c(OC)c1	TDP-43 rescue 14.1µM
CCOc1cc(-c2nc3ccccc3s2)ccc1O	TDP-43 rescue 22.4µM
N/C(=N\OC(=O)Cc1ccc([N+](=O)[O-])cc1)c1ccc([N+](=O)[O-])cc1	none
Cc1c(Cl)cccc1NC(=O)Cn1nnc(-c2nc(-c3ccccc3)no2)c1N	none
